Screening results deposited in PubChem BioAssay by National Center for Advancing Translational Sciences (NCATS).
This is a sample that favours compounds with a hit; in the whole collection about 6.2% have one here.
HT1080-NT tox – kills 2HG-producing HT-1080-NT fibrosarcoma cells | hit rate 1.6% among 360,000 | HT-1080-NT fibrosarcoma viability, CellTiter-Glo ATP luminescence, 48 h | AID 686970 | Potency, µM (doses to about 46.1 µM), for the others: at the highest dose activity, negative = less viability, hits mostly cytotoxic;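 note: NT is the 2HG producing partner of a matched IDH1 knockdown line; 0% = DMSO-treated cells and -100% = media-only wells without cells; nearly all actives have a fitted effect of over 55% in size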
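Compounds were tested in concentration-response format on HT-1080-NT cells for 48 hours at 37 degrees C. Cell viability came from CellTiter-Glo luminescence; curves were classified by r2, response magnitude and activity.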
KB-3-1 cytotox – kills parental KB-3-1 adenocarcinoma cells | hit rate 1.4% among 400,000 | Potency, µM (series often up to 46.1 µM), most hits filed as cytotoxic | KB-3-1 viability, CellTiter-Glo ATP luminescence, 72 h | AID 1347075; note: % is set by controls: 0 for no effect and ±100 for the full control effect; nearly all actives have a fitted effect of over 60% in size
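Luminescent ATP read-out (CellTiter-Glo) measures survival of drug-naive KB-3-1 cells after 72 h compound exposure at 37 °C. Titration series was screened from lowest to highest concentration, with DMSO vehicle plates as background controls.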
ATXN2 expr inh – ATXN2 expression inhibition; HEK-293 ATXN2-luciferase reporter, luminescence, 24 h; Potency, µM (top dose mostly 57 µM), for the others: top-dose activity change, negative = inhibition, usual class: inhibitors; hit rate 0.72% among 360,000; AID 1745845; note: % is set by controls: 0 for no effect and ±100 for the full control effect; nearly all actives have a fitted effect of over 55% in size
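ATXN2-luciferase reporter cells (luciferase flanked by upstream and downstream ATXN2 gene portions) were treated 24 h at 37 °C with compounds at up to 57 uM. SteadyGlo luminescence gave expression; GF-AFC fluorescence gave viability.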
ATXN viability – viability counter-screen for ATXN expression inhibitors; hit rate 0.49% among 400,000; AID 651635; Potency, µM (doses to about 56.7 µM), hits mostly cytotoxic; S2 cells (HEK-293 line with an ATXN2-luciferase reporter) viability, CellTiter-Fluor protease fluorescence, 24 h; note: nearly all actives have a fitted effect of over 40% in size
KB-V1 cytotox – KB-V1 MDR subline cytotoxicity; KB-V1 MDR cells viability, CellTiter-Glo, 72 h; Potency, µM (doses to about 46.1 µM), most hits filed as cytotoxic; hit rate 3.4% among 400,000; AID 1347076; note: % is set by controls: 0 for no effect and ±100 for the full control effect; nearly all actives have a fitted effect of over 60% in size
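Readout: CellTiter-Glo luminescence, 10 min after addition. Cells: KB-V1 MDR subline, 72 h at 37 degrees C with compound. Analysis: corrected, normalized data fitted to concentration-effect curves.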
HT1080 IDH1KD tx – toxicity to HT-1080 IDH1 knockdown cells (counter line). Potency, µM (titrated, usually from 46.1 µM), inactives show top-dose activity, negative = toxicity, most hits filed as cytotoxic. AID 686971. hit rate 2% among 360,000. HT-1080 IDH1 knockdown viability, ATP luminescence, 48 h;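 note: 0% = DMSO wells and -100% = cell-free medium wells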
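In this qHTS, HT-1080 cells depleted of IDH1 are exposed for 48 h at 37 °C to compound titrations. Toxicity is scored from CellTiter-Glo luminescence, with DMSO as full viability and medium alone as none.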
Active calls of the source: *. Calls come from the whole dose curve; as a rule, active = well fitted curve in the direction sought with a large enough effect; inconclusive = small, poorly fitted or top-dose-only effect, or another doubt; inactive = no such curve, though single readings can be large; an effect the other way counts as inactive or inconclusive. Potency is the fitted concentration of half-maximal effect.

`COc1cccc(C(CC(=O)Nc2cccc3ccccc23)NC(=O)c2ccccc2)c1` (stereo not given) gave HT1080-NT tox inconclusive, KB-3-1 cytotox inactive, ATXN2 expr inh inconclusive, ATXN viability inconclusive, KB-V1 cytotox 5.8µM* and HT1080 IDH1KD tx inconclusive.
COc1cc(NC(=O)c2n[nH]c(=O)c3ccccc23)cc(OC)c1 was read as HT1080-NT tox -1.6%, KB-3-1 cytotox inactive, ATXN viability inactive, KB-V1 cytotox inactive and HT1080 IDH1KD tx -3.6%.
CC(O)(c1cccc(F)c1)c1nc(-c2ccc(Cl)cc2)cs1 (stereo not given) was read as HT1080-NT tox inconclusive, KB-3-1 cytotox inactive, ATXN2 expr inh 1.5%, ATXN viability inconclusive, KB-V1 cytotox inactive and HT1080 IDH1KD tx inconclusive.
COc1ccc2c(=O)c3c(=O)n(Cc4ccco4)c(-c4ccc(C)cc4)nc3oc2c1 was read as HT1080-NT tox 6.8%, KB-3-1 cytotox inactive, ATXN2 expr inh 5.9%, ATXN viability inactive, KB-V1 cytotox inactive and HT1080 IDH1KD tx 3.1%.
For O=Cc1ccc(N2CCOCC2)cc1 the results were KB-3-1 cytotox inactive and KB-V1 cytotox inactive.
`Cc1ccc(S(=O)(=O)c2nc(C)c3c(n2)CCC3)cc1` gave HT1080-NT tox -3.3%, KB-3-1 cytotox inactive, ATXN2 expr inh -9.0%, ATXN viability inactive, KB-V1 cytotox inactive and HT1080 IDH1KD tx 1.5%.
Screening Cc1ccc(NC(=S)NNC(=O)CCn2cc(C)cn2)cc1 returned HT1080-NT tox 2.82µM*, KB-3-1 cytotox inactive, ATXN2 expr inh 3.3%, ATXN viability inactive, KB-V1 cytotox inconclusive and HT1080 IDH1KD tx 6.31µM*.
Screening Nc1cc(C(F)(F)F)ccc1S returned ATXN2 expr inh -17.7% and ATXN viability inactive.
`Cc1ccc(/C=N/NC(=O)c2cc(-c3ccc(C)o3)[nH]n2)cc1` gave HT1080-NT tox inconclusive, KB-3-1 cytotox inconclusive, ATXN2 expr inh -5.0%, ATXN viability inactive, KB-V1 cytotox inconclusive and HT1080 IDH1KD tx 20.6µM*.
`COc1cccc(/C=C/c2ccnc3ccccc23)c1OC` gave KB-3-1 cytotox inactive and KB-V1 cytotox inactive.
O=C(CCN1CCN(Cc2ccccc2)CC1)Nc1cccc(Cl)c1 was read as HT1080-NT tox -1.6%, KB-3-1 cytotox inactive, ATXN2 expr inh -8.3%, ATXN viability inactive, KB-V1 cytotox 23.1µM* and HT1080 IDH1KD tx -24.2%.
Cc1ccccc1N1C(=O)[C@@H]2Cc3ccccc3CN2C1=O was read as HT1080-NT tox -11.5%, KB-3-1 cytotox inactive, ATXN2 expr inh -6.7%, ATXN viability inactive, KB-V1 cytotox 16.4µM* and HT1080 IDH1KD tx -6.1%.
For Cn1c(-c2cccc([N+](=O)[O-])c2)[n+](C)c2ccccc21 the results were HT1080-NT tox -0.9%, KB-3-1 cytotox inactive, ATXN2 expr inh inconclusive, ATXN viability inactive, KB-V1 cytotox inactive and HT1080 IDH1KD tx -25.3%.
`Cc1ccc(NC(=O)c2oc3ccc4c(c3c2C)C(=O)CC(C)(C)O4)c(C)c1` gave KB-3-1 cytotox inactive, ATXN2 expr inh 47.8%, ATXN viability inactive and KB-V1 cytotox inactive.
For Cc1ccc(Cl)cc1NC(=O)CN1C=NS(=O)(=O)c2ccccc21 the results were KB-3-1 cytotox inactive, ATXN2 expr inh -4.8%, ATXN viability inactive and KB-V1 cytotox inconclusive.
For CCOCCCN(Cc1ccco1)C(=O)c1cc2c(s1)-c1c(C)cccc1OC2 the results were KB-3-1 cytotox inactive, ATXN2 expr inh inconclusive, ATXN viability inactive and KB-V1 cytotox inconclusive.
`CCOCCOC(=O)c1ccc(NC(=O)/C=C/c2ccc(OC)c(OC)c2)cc1` gave KB-3-1 cytotox inactive, ATXN2 expr inh inconclusive, ATXN viability inconclusive and KB-V1 cytotox inactive.
For COc1ccc(C2C(C(N)=O)=C(C)Nc3nc(CCCO)nn32)c(OC)c1 (stereo not given) the results were KB-3-1 cytotox inactive, ATXN2 expr inh 0.0%, ATXN viability inactive and KB-V1 cytotox inactive.
`CC1Cc2ccccc2N1C(=O)CSc1nnc(Cc2ccccc2)n1CCc1ccccc1` (stereo not given) gave HT1080-NT tox -12.6%, KB-3-1 cytotox inactive, ATXN2 expr inh inconclusive, ATXN viability inconclusive, KB-V1 cytotox 3.26µM* and HT1080 IDH1KD tx -27.2%.
`O=C(Cc1cccc(F)c1)NO` gave HT1080-NT tox 17.3% and HT1080 IDH1KD tx 22.8%.
For COc1ccc(C2c3ccc4ccccc4c3Oc3ncn(Cc4ccco4)c(=N)c32)cc1OC (stereo not given) the results were HT1080-NT tox 20.6µM*, KB-3-1 cytotox inconclusive, ATXN2 expr inh -33.2%, ATXN viability inactive, KB-V1 cytotox inconclusive and HT1080 IDH1KD tx 20.6µM*.
For CCN(CC)S(=O)(=O)c1ccc(-c2nnc(SCC(=O)N3c4ccccc4CC3C)n2CC)cc1 (stereo not given) the results were HT1080-NT tox 0.0%, KB-3-1 cytotox inactive, ATXN2 expr inh -18.4%, ATXN viability inactive, KB-V1 cytotox 20.6µM* and HT1080 IDH1KD tx -2.0%.
For Cc1ccccc1-n1c(SCC(=O)N2CCN(c3ccccc3)CC2)nnc1-c1ccncc1 the results were HT1080-NT tox 8.3%, KB-3-1 cytotox inactive, ATXN2 expr inh 1.6%, ATXN viability inconclusive, KB-V1 cytotox 3.66µM* and HT1080 IDH1KD tx 1.6%.
COc1ccc(CC(=O)N2N=C(c3ccncc3)CC2(O)C(F)(F)F)cc1 (stereo not given) was read as HT1080-NT tox 14.6µM*, KB-3-1 cytotox inactive, ATXN viability inconclusive, KB-V1 cytotox 5.17µM* and HT1080 IDH1KD tx 9.2µM*.
Screening COc1ccc2nc(Sc3c([N+](=O)[O-])nc(C)n3Cc3ccccc3)[nH]c2c1 returned HT1080-NT tox inconclusive, KB-3-1 cytotox inconclusive, ATXN2 expr inh -16.2%, ATXN viability inconclusive, KB-V1 cytotox inactive and HT1080 IDH1KD tx 20.6µM*.
